# From PubChem BioAssay AID1851 (National Center for Advancing Translational Sciences (NCATS), 2009)
# Among all 16,000 compounds or so, about 4,000 (25%) were called active. Another 26% or so got no clear call; they are omitted. These entries were drawn from the full list. Values without a mark were called inactive. The call rests on the fitted dose curve; in most records, active means well fitted curve in the direction sought with a large enough effect; inconclusive means small, poorly fitted or top-dose-only effect, or effect the other way; inactive means no such curve, though single readings can be large or run the other way.
# Target: Cytochrome P450 2C9 (Homo sapiens) (UniProt P11712)
# Assay: Cytochrome panel assay with activity outcomes
# Conditions: recombinant CYP, pro-luciferin dealkylation, luminescence, p450-cyp2c9; series mostly up to 57.1 µM
# On the % scale 0 is the no-effect control and ±100 the full control effect.
# Sequence of Cytochrome P450 2C9 (Homo sapiens) (P11712 whole entry, looked up): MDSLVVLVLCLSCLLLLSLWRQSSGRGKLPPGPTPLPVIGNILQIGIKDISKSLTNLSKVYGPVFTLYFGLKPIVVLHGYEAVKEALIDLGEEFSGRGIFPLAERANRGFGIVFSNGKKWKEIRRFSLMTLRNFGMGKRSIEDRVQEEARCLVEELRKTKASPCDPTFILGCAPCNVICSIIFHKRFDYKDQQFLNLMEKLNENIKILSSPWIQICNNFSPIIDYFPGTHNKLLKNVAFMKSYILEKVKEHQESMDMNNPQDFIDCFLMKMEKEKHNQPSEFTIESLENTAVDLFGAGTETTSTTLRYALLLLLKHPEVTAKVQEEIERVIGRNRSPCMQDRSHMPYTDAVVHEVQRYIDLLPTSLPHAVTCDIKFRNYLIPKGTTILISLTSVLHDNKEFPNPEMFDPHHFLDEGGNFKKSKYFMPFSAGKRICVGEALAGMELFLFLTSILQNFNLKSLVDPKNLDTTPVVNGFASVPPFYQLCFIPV
Structure (SMILES),AC50,"activity, negative = inhibition"
Cc1ccc(S(=O)ON2CCC(C(=O)O)(c3ccccc3)CC2)cc1 (configuration not stated),–,4.74% [at 11.4 µM]
Cc1sc2ccccc2c1CC1=NCCN1,–,inactive
CCCN(CCC)[C@@H]1CCc2cccc(O)c2C1,–,inactive
CCOCCN1CCC(OC(C)=O)C(C)C1 (configuration not stated),–,inactive
CCC(=O)O[C@@](Cc1ccccc1)(c1ccccc1)[C@@H](C)CN(C)C,–,inactive
Cc1nnc2ccc(-c3cccc(C(F)(F)F)c3)nn12,–,inactive
c1ccc2c(c1)Sc1ccccc1N2C[C@H]1CN2CCC1CC2,–,8.95% [at 11.4 µM]
CN(C)c1ccc(NC(=O)CN2C(=O)CN=C(c3ccccc3)c3ccccc32)cc1,–,inactive
CS(=N)(=O)CC[C@@H](N)C(=O)O (some centres not stated),–,inactive
COc1cc(CCN)ccc1O,–,inactive
C[N+]1(C)CCO[C@](O)(c2ccc(-c3ccc([C@]4(O)C[N+](C)(C)CCO4)cc3)cc2)C1,–,10.5% [at 25.6 µM]
C[C@H]1C(=O)O[C@@H]2CCN3CC=C(COC(=O)[C@@](C)(O)[C@@]1(C)O)[C@H]23,–,inactive
O=C(Nc1ccc(C(F)(F)F)cc1)c1cccn(Cc2ccc3c(c2)OC(F)(F)O3)c1=O,8.91 µM (active),–
c1cnc(N2CC[C@@]3(CCCNC3)C2)nc1,–,inactive
CN1[C@@H]2CC[C@H]1CC(O[C@@H](c1ccccc1)c1ccc(Cl)cc1)C2 (some centres not stated),–,inactive
CCCc1cc2c(n1CCO)C(C)C1CN(C(=O)c3ccccc3)C(C)(C(=O)OC)C21 (configuration not stated),12.6 µM (active),–
CCN(CC)C(=O)N[C@@H]1C[C@H]2c3cccc4[nH]cc(c34)C[C@@H]2N(C)C1,–,inactive
c1csc(CN2CC[C@@]3(CCCNC3)C2)n1,–,inactive
COc1ccccc1CC1C(=O)C2CCN1CC2 (configuration not stated),–,inactive

Structure (SMILES),AC50,"activity, negative = inhibition"
O=C(NC1CCCCC1)NC1CC2CCC(C1)N2Cc1nnnn1Cc1ccc2c(c1)OCO2 (configuration not stated),14.1 µM (active),–
CN1C(=O)CCS(=O)(=O)[C@H]1c1ccc(Cl)cc1,–,inactive
O=C(Nc1cccc(C(F)(F)F)c1)c1cccn(Cc2ccc3c(c2)OC(F)(F)O3)c1=O,3.16 µM (active),–
CN(C)CCN(C)CCc1ccc(Cl)c(Cl)c1,–,inactive
C[N+]1(C)CCc2cc3c(cc2[C@@H]1[C@@H]1OC(=O)c2c1ccc1c2OCO1)OCO3,–,inactive
CC(=O)O[C@H]1C[C@@H](O[C@@H]2[C@H](C)O[C@H](O[C@@H]3[C@H](C)O[C@H](O[C@@H]4CC[C@@]5(C)[C@@H](CC[C@]6(C)[C@]5(C)C[C@H](O)[C@]5(C)[C@@H](C7=CC(=O)OC7)CC[C@@]56O)C4)C[C@@H]3O)C[C@@H]2O)O[C@@H](C)[C@H]1O[C@H]1O[C@@H](CO)[C@@H](O)[C@@H](O)[C@@H]1O,–,inactive
C=C(C)c1ccccc1 (tested in a mixture with another compound),–,-0.349% [at 11.4 µM]
Nc1ccc(CCN2CCN(c3cccc(C(F)(F)F)c3)CC2)cc1,–,inactive
CN1[C@@H](C[C@@H](O)c2ccccc2)CCC[C@@H]1C[C@H](O)c1ccccc1,–,inactive
CC1=CC(=O)C2=C(C)C[C@@H](O)[C@@H]3[C@@H](OC(=O)[C@H]3C)[C@H]12,–,-8.01% [at 25.6 µM]
C=CCN1C(=O)c2ccccc2Sc2ccc(C(=O)N3CCC4(CC3)OCCO4)cc21,1.26 µM (active),–
CCCN(CCC)[C@@H]1CCc2ccc(O)cc2C1,–,inactive
O=C(C1CC(=O)N(C2CCCC2)C1)N1CCC2(CC1)OCCO2 (configuration not stated),–,inactive
O=C(Nc1cccc(F)c1)N1CC2(CCN(C(=O)Oc3ccccc3)CC2)C1,–,inactive
O=C(CCCN1CCC2(CC1)C(=O)N(Cc1cccc(F)c1)CN2c1ccccc1)c1ccc(F)cc1,–,inactive
C[C@@]12CC(=O)[C@H]3[C@@H](CCC4=CC(=O)CC[C@]43C)[C@H]1CCC2=O,–,inactive
C[C@@H](Cc1ccccc1)NCCC(c1ccccc1)c1ccccc1,–,-14.2% [at 25.6 µM]
O=P(Nc1ccccc1)(Nc1ccccc1)Oc1cccc(Cl)c1,12.6 µM (active),–
